About 79,000 compounds went through this panel and 15% of them were active in at least one assay; those are over-represented in the sample as a whole. Unmarked numbers belong to inactive results. Calls of active or inactive are those of the source. No stated cut-off is given here; in the data, active means growth inhibition above about 70%; inactive means the rest.

The assay is described as follows: NCI Yeast Anticancer Drug Screen. Data for the mlh1 rad18 strain (AID 175). The conditions noted are these: S. cerevisiae mlh1 rad18 strain growth inhibition; at 50.0 µM; active compounds read high. The essentials: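 Inhibition values reflect reduced growth of mutant yeast versus vehicle-treated controls following compound exposure; the mutations affect DNA damage repair.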
As for `O=C(O)CCC(=O)Nc1cccc(C(F)(F)F)c1`, the growth inhibition was 4.3%.
In the case of `Cn1c(=O)c2c(nc3sc4ccccc4c(=O)n32)n(C)c1=O`, the growth inhibition is 13.8%.
Take `COc1ccc(/C=N/NC(=O)CCCCCCCCC(=O)N/N=C/c2ccc(OC)c(OC)c2)cc1OC`: the growth inhibition was -12.5%.
`Cc1cc(N(CCC#N)CCC#N)ccc1/C=C\C(=O)Nc1ccccc1`: the growth inhibition is 4.55%.
The figure for `COc1ccc(C(=O)c2ccccc2)c(O)c1OC` is 10.3%; for `Cn1cnc2ncnc(Nc3ccc(Cl)cc3)c21` it is -6.1%.
The figure for `CCOC(=O)C(C)(Cc1cccc2ccccc12)C(=O)OCC` is -24.9%; for `Oc1c(Cl)cc(N=Cc2ccc(N(CCCCl)CCCCl)cc2Cl)cc1Cl` it is 84% (active).
For the compound `CCOC(=O)C[n+]1cccc(Br)c1`, the growth inhibition is -0.45%.
In the case of `O=C(O)CNC(=O)c1cccc(Cl)c1`, the growth inhibition was 14.6%.
With `CCN(CC)c1ccc(N=Nc2ccc([N+](=O)[O-])cc2OC(=O)/C=C/c2ccccc2)c(OC(=O)/C=C/c2ccccc2)c1`, the growth inhibition is -22.8%.
The result for `O=C(O)c1ccnc(-c2ccc(Cl)cc2)c1` reads 9.05%.

Values taken from PubChem BioAssay (NCI).
